Measurements: PubChem BioAssay AID449729 (Southern Research Specialized Biocontainment Screening …, 2010)
Activity calls are given as the source filed them. The rule behind the calls is not given here.

What follows are compounds tested against Large T antigen (Simian virus 40) (UniProt P03070) (assay: SV40 TAg ATPase inhibitors, biochemical, ADP-Hunter, purified TAg, synthesized compounds, set 2 (AID 449729)). Details: ADP-Hunter fluorescence; series mostly up to 100 µM.
Large T antigen (Simian virus 40), sequence (P03070 whole entry, looked up): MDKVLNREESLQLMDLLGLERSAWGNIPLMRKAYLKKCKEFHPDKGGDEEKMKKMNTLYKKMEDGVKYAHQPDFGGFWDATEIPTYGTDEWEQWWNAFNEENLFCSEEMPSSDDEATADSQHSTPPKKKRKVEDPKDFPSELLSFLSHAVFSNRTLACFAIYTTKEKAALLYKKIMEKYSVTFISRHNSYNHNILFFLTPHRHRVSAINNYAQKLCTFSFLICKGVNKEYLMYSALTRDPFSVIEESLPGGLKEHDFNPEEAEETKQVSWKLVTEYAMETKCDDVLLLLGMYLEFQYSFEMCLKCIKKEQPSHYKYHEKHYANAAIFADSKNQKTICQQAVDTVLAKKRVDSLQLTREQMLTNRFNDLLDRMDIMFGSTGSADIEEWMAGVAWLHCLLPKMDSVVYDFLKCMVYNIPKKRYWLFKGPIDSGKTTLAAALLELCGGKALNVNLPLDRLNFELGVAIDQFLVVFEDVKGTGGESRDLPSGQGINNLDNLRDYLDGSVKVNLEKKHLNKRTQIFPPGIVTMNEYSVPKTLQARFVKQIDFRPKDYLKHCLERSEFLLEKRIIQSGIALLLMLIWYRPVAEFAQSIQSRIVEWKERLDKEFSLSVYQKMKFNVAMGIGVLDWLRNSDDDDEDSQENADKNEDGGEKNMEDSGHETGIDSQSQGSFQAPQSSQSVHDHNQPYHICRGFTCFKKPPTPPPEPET

outcome, inactive:
C=C(c1ccccc1Cl)c1ccccc1Cl
C=C(c1ccc(Cl)cc1)c1ccc(Cl)cc1
C=C(c1ccc(Br)cc1)c1ccc(Br)cc1
C=C(c1cccc(OC)c1)c1cccc(OC)c1
Oc1ccc(C2(c3ccc(O)cc3)CC2)cc1
COc1cccc(C(C)(O)c2cccc(OC)c2)c1
C=C(c1ccc(F)cc1)c1ccc(F)cc1
CC(C)(c1ccc(O)cc1)c1cccc(O)c1
